The entries come from a sample that favours hits as a whole.
KDM5B inhibitor = inhibitors of human KDM5B histone demethylase; Potency, µM (series often up to 57.7 µM), most hits filed as inhibitors; actives 2.6% (n = 220,000); AID 1347165; KDM5B demethylase, FDH-coupled NADH fluorescence (FDH is formaldehyde dehydrogenase); Q9UGL1; active = well fitted inhibition curve with a large enough effect; also: 0% is about no effect; nearly all actives have a fitted effect of over 70% in size
Target sequence (Q9UGL1 whole entry, looked up): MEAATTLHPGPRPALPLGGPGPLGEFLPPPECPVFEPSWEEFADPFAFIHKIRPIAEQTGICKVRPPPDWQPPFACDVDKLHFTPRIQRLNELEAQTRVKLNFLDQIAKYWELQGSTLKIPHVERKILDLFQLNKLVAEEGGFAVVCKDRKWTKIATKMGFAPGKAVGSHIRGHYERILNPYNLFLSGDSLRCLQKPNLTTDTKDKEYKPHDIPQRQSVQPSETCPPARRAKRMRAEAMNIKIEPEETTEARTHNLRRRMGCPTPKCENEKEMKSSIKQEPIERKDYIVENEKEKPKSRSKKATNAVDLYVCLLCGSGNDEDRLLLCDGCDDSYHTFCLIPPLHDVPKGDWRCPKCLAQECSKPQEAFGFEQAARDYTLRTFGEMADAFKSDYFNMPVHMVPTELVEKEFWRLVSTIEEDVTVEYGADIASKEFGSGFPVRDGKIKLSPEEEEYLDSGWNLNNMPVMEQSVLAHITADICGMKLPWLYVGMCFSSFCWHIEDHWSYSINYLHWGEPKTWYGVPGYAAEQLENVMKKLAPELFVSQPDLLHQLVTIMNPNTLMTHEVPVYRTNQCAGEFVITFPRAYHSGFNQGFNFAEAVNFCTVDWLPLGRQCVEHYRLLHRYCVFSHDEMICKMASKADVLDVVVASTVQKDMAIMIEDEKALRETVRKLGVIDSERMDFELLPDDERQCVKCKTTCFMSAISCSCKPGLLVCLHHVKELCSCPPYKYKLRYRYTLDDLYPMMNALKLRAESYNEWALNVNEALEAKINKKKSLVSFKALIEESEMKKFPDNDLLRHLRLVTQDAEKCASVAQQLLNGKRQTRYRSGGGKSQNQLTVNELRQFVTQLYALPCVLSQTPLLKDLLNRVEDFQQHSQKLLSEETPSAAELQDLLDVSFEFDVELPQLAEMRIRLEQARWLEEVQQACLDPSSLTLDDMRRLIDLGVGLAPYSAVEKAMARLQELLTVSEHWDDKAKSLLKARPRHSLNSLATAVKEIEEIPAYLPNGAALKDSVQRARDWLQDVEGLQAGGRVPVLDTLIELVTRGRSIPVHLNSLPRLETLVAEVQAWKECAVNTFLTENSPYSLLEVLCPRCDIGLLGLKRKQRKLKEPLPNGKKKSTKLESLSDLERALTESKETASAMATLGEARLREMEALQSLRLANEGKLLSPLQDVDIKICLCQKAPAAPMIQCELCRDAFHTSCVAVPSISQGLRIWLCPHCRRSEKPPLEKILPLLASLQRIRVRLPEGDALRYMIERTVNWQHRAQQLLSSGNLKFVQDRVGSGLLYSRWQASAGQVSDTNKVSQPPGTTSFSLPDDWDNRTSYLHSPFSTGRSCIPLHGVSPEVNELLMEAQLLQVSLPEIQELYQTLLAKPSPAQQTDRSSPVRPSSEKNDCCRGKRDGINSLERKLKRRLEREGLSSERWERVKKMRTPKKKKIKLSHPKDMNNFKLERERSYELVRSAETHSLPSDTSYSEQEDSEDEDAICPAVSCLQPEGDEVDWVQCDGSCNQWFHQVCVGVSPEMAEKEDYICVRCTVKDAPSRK
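Inhibition is measured as reduced NADH fluorescence generation from FDH coupling to formaldehyde release. Truncated KDM5BΔAP at 200 nM final acts on H3K4me3 peptide (12.5 µM in substrate mix) in pH 7.5 HEPES buffer with Tween-20, 30 min, room temperature.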
* marks the source's active call; other numbers are inactive results; i = inactive. Potency is read from the fitted curve at half-maximal effect.

SMILES	KDM5B inhibitor
COc1cccc(-c2cc(C3CCN(C(=O)Nc4ccc5c(c4)OCCO5)CC3)[nH]n2)c1	i
CN1CCN(C(=O)CN2CCN(C(C(=O)O)c3cn(CC(=O)O)c4cc(Cl)ccc34)CC2)CC1 (centres undefined)	i
Cc1cccn2cc(CSc3nnc(-c4ccccc4)o3)nc12	i
COc1ccccc1C(=O)NCCC(=O)N1CCCC(C(F)(F)F)C1 (centres undefined)	i
Cc1oc(-c2ccc(Cl)cc2)nc1CSc1nc2ccncc2[nH]1	i
COc1ccc(CC(=O)Nc2nonc2-c2ccc(OC(C)C)cc2)cc1	i
CCC(C)NC(=O)Cc1csc2nc(C)c(-c3cc(C)n(-c4ccc(C)cc4)n3)c(=O)n12 (centres undefined)	28µM*
CC(C)C(=O)Nc1cc2c(cc1Sc1ccccc1Cl)n(C)c(=O)n2C	i
Cc1cn2nc(C(=O)N3CCCC3)cc2c(N2CCSCC2)n1	28µM*
C=CCC(C)(NCc1ccccc1)c1cccs1 (centres undefined)	i
COc1cccc(CCC(=O)NCc2nnc3ccc(-c4ccccc4)nn23)c1	i
NC(=O)[C@@H]1CN(C(=O)c2ccco2)C[C@H]1COc1ccccc1	i
COc1ccc(CCNC(=O)c2nn(Cc3ccccc3)c(=O)c3ccccc23)cc1	i
CS(=O)(=O)N1C[C@@H]2OCC(=O)N(Cc3ccccc3)[C@@H]2C1	i
Cc1oc(-c2ccccc2)nc1CSc1nc2ccncc2[nH]1	i
CCCOc1ccccc1C(C)Nc1nc(-c2cccnc2)nc2c1CNC2 (centres undefined)	i
CCOc1ccc2c(n1)CCN(C(=O)CCC1CCCC1)C2	i
O=C(c1n[nH]c(=O)c2ccccc12)N1CCN(S(=O)(=O)c2ccc3ccccc3c2)CC1	i
Cc1ccc(NC2(c3nnnn3-c3ccccc3C)CCCCC2)cc1	i
Cc1cc(C(=O)NC2CCCC2)c2c(C3CCCN3)noc2n1 (centres undefined)	i
Cc1cc(C(C)(C)C)cc(C)c1CS(=O)Cc1cccc(F)c1 (centres undefined)	i
CN(C)C[C@@H]1CN(c2ccncn2)C[C@H]1NC(=O)c1ccc(Cl)s1	i
Cc1nc2c(cnn2C(C)C)cc1C(=O)N(C)Cc1cccc(Cl)c1	i
Cc1cc(NC(=O)c2ccc(NC(=O)C3=CSCCO3)cc2)ccc1Br	i
Cc1ccccc1NC(=O)N1CCC(N2CCCC(C(=O)N3CCCC3)C2)CC1 (centres undefined)	22µM*
SMILES	KDM5B inhibitor
O=C(CCc1cccnc1)NCC1CC1	i
Cc1noc(C)c1-c1cnc(Nc2ccc(CN3CCN(C)CC3)cc2)c2c1CCO2	25µM*
N#Cc1c(NC(=O)CN2CCNC(=O)C2)sc2c1CCCCC2	i
COc1ccc(-c2cc(C(=O)NC3CC3)c3c(C4CCCNC4)noc3n2)cc1 (centres undefined)	79µM*
O=C(NC1CCCN(c2cc(-c3ccc(F)cc3)[nH]n2)C1)c1ccc(F)cc1Cl (centres undefined)	i
CCOC(=O)c1cnc(Nc2ccccc2OC)c2ccccc12	i
COc1ccc(Cl)cc1NC(=O)C(C)N1CCN(S(=O)(=O)Cc2ccccc2)CC1 (centres undefined)	i
O=C(CCc1ccccc1)N1CCCC2(C1)Nc1cccnc1NC2=NC1CCCC1 (centres undefined)	25µM*
Cc1cc(C)c(CNC(=O)c2nc(-c3ccccc3)cc3c2ccn3C(C)C)c(=O)[nH]1	i
OCC1CCCCN1CCNc1nccc(-c2cccnc2)n1 (centres undefined)	25µM*
COc1ccc(Cl)cc1NC(=O)C1CN(S(C)(=O)=O)CC12CCCCC2 (centres undefined)	i
O=[N+]([O-])c1ccc(N2CCCCC2)nc1	i
Cc1noc(-c2cccs2)c1C(=O)NC1CCc2ccccc21 (centres undefined)	28µM*
COc1ccc(CCN(C)C2CCCN(c3ncccc3C#N)C2)cc1OC (centres undefined)	25µM*
Cc1ncccc1C(=O)N1CCC2(CCN(Cc3ccccn3)CC2)C(CO)C1 (centres undefined)	i
Cc1ccc(S(=O)(=O)N2CCN(C(=O)NCC3CN(CC(C)C)CCO3)CC2)cc1 (centres undefined)	i
Cc1ccc2c(c1)NC(SCC(=O)Nc1cccc(C(F)(F)F)c1)=NS2(=O)=O	i
COc1cc(NC(=O)[C@H]2CCC[C@H]2NC(=O)c2cnc(C)cn2)cc(OC)c1OC	i
Cc1cc(C(=O)NCCCOC(C)C)c2c(C3CCCN3)noc2n1 (centres undefined)	50µM*
CN(Cc1ccco1)C(=O)c1ccc(-c2ccc(N3CCCCCC3)nc2)cc1	28µM*
O=C(Nc1nnc(Cc2c[nH]c3ccccc23)s1)C1CCCCC1	i
COc1ccc(C(=O)N[C@H]2C[C@H]3C(=O)Nc4ccccc4C(=O)N3C2)cc1	i
Clc1cccc(CNCCN2CCCC2)c1Cl	i
O=C1NC(C(=O)NCc2ccco2)Cn2cccc21 (centres undefined)	i
CC1(C(=O)NCc2cccs2)CCCCC(=O)N1 (centres undefined)	i
SMILES	KDM5B inhibitor
O=C(NCCCN1CCCC1)c1ccc(-c2ccc(N3CCCCC3)nc2)cc1	22µM*
O=C(NCc1nnc2cc(-c3nc(C4CC4)no3)ccn12)c1nccc2ccccc12	28µM*
CCC1CN(Cc2nc(CCOC)no2)CCC(=O)N1Cc1ccccc1 (centres undefined)	i
CN1CCC(Nc2nccc(C3(c4ccccc4Cl)CCNCC3)n2)CC1	i
Cc1ccc(-c2ccc3nnc(CNC(=O)c4ccc5c(c4)OCO5)n3n2)cc1	i
CC(C)c1nc2c(c(-c3ccc(O)cc3)n1)CN(Cc1ccc(OC(F)(F)F)cc1)CC2	18µM*
CN1CCN(C(=O)c2cccs2)CC12CCNC(=O)CC2 (centres undefined)	i
C=CCCC(=O)NC1CCN(Cc2cccc(C(F)(F)F)c2)CC1	i
O=C1CCN(C(=O)Cc2c[nH]c3ccccc23)CCCC(C(=O)NCc2ccccc2)CCN1 (centres undefined)	i
CCN(CC)C[C@H]1O[C@H](Cc2cc(-c3ccccc3)on2)CC[C@@H]1O	i
COc1ccc(-c2coc3cc(OCC(=O)N4CCC(=O)CC4)ccc3c2=O)cc1	i
CC(C)CCNC(=O)c1ccc(-c2ccc(N3CCSCC3)nc2)cc1	22µM*
O=C(COC(=O)c1cccnc1Nc1cccc(C(F)(F)F)c1)NCc1ccc2c(c1)OCO2	i
COCc1ccc2c(c1)c(OC(C)(C)C(=O)Nc1cc(C)nn1C)nn2Cc1cccnc1	i
Cc1ccccc1OCC(=O)OCC(=O)Nc1ccc(Cl)cn1	i
CN(C)CCNC(=O)c1ccc(-c2ccc(N3CCCCCC3)nc2)cc1	25µM*
Cn1c(=O)c2c(nc(Cl)n2CC(=O)N(Cc2ccccc2F)C2CC2)n(C)c1=O	i
CC(C)c1ccc(CC(=O)N2CCCc3ncc(C(=O)NCCOc4ccccc4)cc32)cc1	i
Cn1nnnc1C1CCCN(C(=O)CC2CCCC2)C1 (centres undefined)	i
COc1ccc(C2CC(=O)Nc3c2c(=O)nc(SC)n3C)cc1 (centres undefined)	i
CCCOCCCNC(=O)c1c(C)noc1-c1cccc(F)c1	i
C=C(C)Cn1c(NCc2ccccc2)nc2c1c(=O)n(C)c(=O)n2C	i
CCCn1nc(C(=O)Nc2ccc(SC(F)F)cc2)c2ccccc2c1=O	i
COc1ncccc1-c1ncc2c(n1)OCCN(c1ccccc1)C2=O	i
